We go through 40 compounds from PubChem BioAssay.

Activity calls are given as the source filed them. No rule for the calls is given here.

This assay relates to Aerobactin synthetase IucA (Klebsiella pneumoniae hvKP1). The assay can be described thus: IucA enzyme inhibition, primary screen, biochemical, Spectrum library (AID 1346200).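 Also: 100% = wells without compound and 0% = wells lacking enzyme.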 The settings on record: malachite green pyrophosphate, A620, at 8 µM, stronger effect = lower value.
As to `CCC(Cc1c(I)cc(I)c(N)c1I)C(=O)O` (stereo not given), the activity remaining is 103% (inactive).

On to `CC(=O)N[C@@H]1[C@@H](O)[C@H](O)[C@@H](CO)O[C@H]1O`, for which the activity remaining is 106% (inactive).

Turning to `OC/C=C/c1ccc(O)c(O)c1`, the activity remaining was 81.7% (inactive).

Turning to `c1coc(CNc2ncnc3nc[nH]c23)c1`, the activity remaining is 116% (inactive).

As to `CC(=O)OCC[C@H](C)CCC=C(C)C`, the activity remaining was 104% (inactive).

Regarding `Oc1cc(O)c2c(c1)O[C@H](c1ccc(O)c(O)c1)[C@H](O)C2`, the activity remaining is 99.8% (inactive).

With `O=C(O)[C@@H](S)[C@@H](S)C(=O)O`, the activity remaining was 49.3% (active).

With `C1N2CN3CN1CN(C2)C3`, the activity remaining was 104% (inactive).

`O=C(NC1CCCCC1)NC1CCCCC1`: the activity remaining is 71.2% (inactive).

Take `CN1C2CC3C[C@H]1C(O3)C2O` (stereo not given in full): the activity remaining was 108% (inactive).

Take `COC(=O)C1=CO[C@@H](O[C@@H]2O[C@H](CO)[C@@H](O)[C@H](O)[C@H]2O)[C@@H]2[C@@H](C)[C@@H](O)C[C@H]12`: the activity remaining was 101% (inactive).

With `CC(C)(O)[C@@H]1Cc2cc3ccc(=O)oc3cc2O1`, the activity remaining is 113% (inactive).

Regarding `COc1cc2c(cc1OC)C1(O)C(=O)c3ccc(O)c(C(=O)O)c3OC1CO2` (stereo not given), the activity remaining is 117% (inactive).

On to `CC(=O)N(O)CCCCCNC(=O)CCC(=O)N(O)CCCCCNC(=O)CCC(=O)N(O)CCCCCN`, for which the activity remaining is 117% (inactive).

For `Cn1nnnc1SCC1=C(C(=O)O)N2C(=O)C(NC(=O)C(O)c3ccccc3)C2SC1` (stereo not given), the activity remaining was 121% (inactive).

For the compound `CN(C)c1ccc2nc3ccc(=[N+](C)C)cc-3sc2c1`, the activity remaining is 104% (inactive).

For `COc1cc(O)cc(/C=C/c2ccccc2)c1`, the activity remaining is 104% (inactive).

On to `CN[C@@H]1[C@@H](O[C@H]2O[C@H](CO)[C@@H](N)[C@H](O)[C@H]2O)O[C@H]2C[C@@H](N)[C@H](O[C@H]3[C@H](O)[C@@H](O)[C@H](N)C[C@@H]3N)O[C@@H]2[C@@H]1O`, for which the activity remaining is 124% (inactive).

As for `CCCCCC/C=C\CCCCCCCc1cccc(O)c1C(=O)O`, the activity remaining was 112% (inactive).

In the case of `Nc1ccc(C(=O)Oc2ccccc2)c(O)c1`, the activity remaining was 114% (inactive).

As to `C=C1C2=CC(=O)O[C@@H](c3ccoc3)[C@]2(C)CCC1[C@@]1(C)C=CC(=O)C(C)(C)[C@@H]1CC(=O)OC` (stereo not given in full), the activity remaining is 100% (inactive).

For `COc1c(O)cc2c(-c3ccccc3)cc(=O)oc2c1OC`, the activity remaining is 130% (inactive).

For `COc1ccccc1OCCNCC(O)COc1cccc2[nH]c3ccccc3c12` (stereo not given), the activity remaining was 120% (inactive).

Consider `O=C(O)CCC(=O)Nc1ccc(S(=O)(=O)Nc2nccs2)cc1`, for which the activity remaining was 116% (inactive).

As to `COc1cc2c(cc1OC)[C@@H]1C(=O)c3ccc4c(c3O[C@@H]1CO2)C=CC(C)(C)O4`, the activity remaining was 118% (inactive).

`COc1cc(/C=C/C(=O)/C=C(O)/C=C/c2ccc(O)c(OC)c2)ccc1O`: the activity remaining was 103% (inactive).

As for `O=C(/C=C/C(=O)Oc1ccccc1C(=O)O)Oc1ccccc1C(=O)O`, the activity remaining was 92% (inactive).

As to `COc1ccc2c(c1)CCC1C2CC[C@@]2(C)C1CC[C@@H]2O` (stereo not given in full), the activity remaining was 111% (inactive).

For the compound `CO/N=C(/C(=O)NC1C(=O)N2C(C(=O)OC(C)OC(C)=O)=C(COC(N)=O)CSC12)c1ccco1` (stereo not given), the activity remaining was 114% (inactive).

`OC(CCN1CCCC1)(c1ccccc1)C1CCCCC1` (stereo not given): the activity remaining is 99.4% (inactive).

In the case of `Cc1coc2c1C(=O)C(=O)c1c-2ccc2c1CCCC2(C)C`, the activity remaining was 103% (inactive).

Turning to `COc1cc(O)c(C(=O)/C=C/c2ccc(O)c(OC)c2)c(OC)c1`, the activity remaining was 77.4% (inactive).

`CC1(C)C2C[C@@H](O)[C@]3(C)C(CC[C@@]4(C)[C@H](c5ccoc5)OC(=O)C5OC543)[C@@]2(C)C(=O)C[C@H]1O` (stereo not given in full): the activity remaining is 108% (inactive).

For `COC(=O)C1=CO[C@@H](C)[C@@H]2CN3CC[C@]4(C(=O)Nc5ccccc54)C3CC12` (stereo not given in full), the activity remaining was 121% (inactive).

In the case of `CC1CC[C@@]2(OC1)O[C@H]1CC3C4CC[C@@H]5C[C@@H](O)CC[C@]5(C)C4CC[C@]3(C)[C@H]1[C@@H]2C` (stereo not given in full), the activity remaining is 111% (inactive).

On to `CC(=O)Oc1ccc(C(c2ccc(OC(C)=O)cc2)c2ccccn2)cc1`, for which the activity remaining is 82.7% (inactive).

For `CC(=O)O[C@@H]1CC2C(C)(C)C=CC(=O)[C@]2(C)C2CC[C@@]3(C)[C@H](c4ccoc4)OC(=O)C4OC43[C@@]21C` (stereo not given in full), the activity remaining is 119% (inactive).

Consider `CCCc1nn(C)c2c(=O)[nH]c(-c3cc(S(=O)(=O)N4CCN(C)CC4)ccc3OCC)nc12`, for which the activity remaining was 97% (inactive).

Take `C#C[C@]1(O)CCC2C3CCC4=C(CCC(=O)C4)C3CC[C@@]21C` (stereo not given in full): the activity remaining is 109% (inactive).

For the compound `CC(=O)O[C@@H]1CC2C(C)(CC[C@H](O)C2(C)C)C2CC[C@]3(C)C(=CC(=O)O[C@H]3c3ccoc3)C21C` (stereo not given in full), the activity remaining is 95.5% (inactive).
